This is part of a sample that, as a whole, favours compounds with a hit. Of some 83,000 tested, about 20% had one in any assay.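 Results are percent growth after 48 hours of single-concentration exposure. 100 means growth as in untreated cells, lower positive values show inhibition; negative values down to -100 show cell death.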 The source made the active and inactive calls. The calls were made as follows: active = growth percent below 10; inactive = the rest.
Tests used:
Assay in all cases: NCI-60 one-dose screen, 48 h (100 = growth as untreated, 0 = no growth, -100 = all killed)
Settings in all cases: 10 µM unless noted
NCI-H23 lung = system: NCI-H23 lung
NCI-H226 lung = system: NCI-H226 lung
NCI-H322M lung = system: NCI-H322M lung
HOP-62 NSCLC = system: HOP-62 NSCLC
NCI-H460 lung = system: NCI-H460 lung
HOP-92 NSCLC = system: HOP-92 NSCLC
NCI-H522 lung = system: NCI-H522 lung
A549/ATCC NSCLC = system: A549/ATCC NSCLC
786-0 renal = system: 786-0 renal
COLO 205 colon = system: COLO 205 colon

Measured: growth

COc1ccc(/C=N/NC(=O)Cn2nnc3ccccc32)cc1
inactive: NCI-H23 lung 101% | NCI-H226 lung 96.4% | NCI-H322M lung 89.1% | HOP-62 NSCLC 99.9% | NCI-H460 lung 96.6% | HOP-92 NSCLC 104% | NCI-H522 lung 90.9% | A549/ATCC NSCLC 96.5% | 786-0 renal 103% | COLO 205 colon 109%

COc1cc2nc3cc([N+](=O)[O-])ccc3c(NCCCNCCO)c2cc1OC
active: NCI-H23 lung -29.1% | NCI-H226 lung -39.5% | NCI-H322M lung -27.7% | HOP-62 NSCLC -60.6% | NCI-H460 lung -39% | HOP-92 NSCLC -46.4% | NCI-H522 lung -52% | A549/ATCC NSCLC -26.6% | 786-0 renal -39.2% | COLO 205 colon -76.2%

O=C(O)c1nn(-c2ccc(Cl)cc2)nc1N1CCCC1
inactive: NCI-H23 lung 91% | NCI-H226 lung 90.8% | NCI-H322M lung 97.7% | HOP-62 NSCLC 97.5% | NCI-H460 lung 101% | HOP-92 NSCLC 77.1% | NCI-H522 lung 89.3% | A549/ATCC NSCLC 101% | 786-0 renal 100% | COLO 205 colon 111%

O=C(Nc1ccc(Cl)cc1)C1=NCCCCN1
inactive: NCI-H23 lung 92% | NCI-H226 lung 84.7% | NCI-H322M lung 83.5% | HOP-62 NSCLC 70.7% | NCI-H460 lung 86.3% | HOP-92 NSCLC 89.9% | NCI-H522 lung 82.6% | A549/ATCC NSCLC 92.6% | 786-0 renal 99.9% | COLO 205 colon 99.6%

Oc1ccc(Cc2ccc(O)c3ncccc23)c2cccnc12
inactive: NCI-H226 lung 12.1% | 786-0 renal 19% | COLO 205 colon 71%
active: NCI-H23 lung 9.78% | NCI-H322M lung 9.39% | HOP-62 NSCLC -2.91% | NCI-H460 lung 7.23% | HOP-92 NSCLC -25.9% | NCI-H522 lung -10.8% | A549/ATCC NSCLC 7.38%

CS(=O)(=O)c1ccc(/C(=N/NC(N)=S)c2ccc(F)cc2)cc1
inactive: NCI-H23 lung 97.9% | NCI-H226 lung 107% | NCI-H322M lung 104% | HOP-62 NSCLC 105% | NCI-H460 lung 102% | HOP-92 NSCLC 112% | NCI-H522 lung 99.6% | A549/ATCC NSCLC 108% | 786-0 renal 102% | COLO 205 colon 116%

CCN1CCN(c2cc(C(=O)Nc3cccc(Nc4ccc5c(OC)cccc5n4)c3)cc(C(F)(F)F)c2)CC1
inactive: NCI-H23 lung 44.5% | NCI-H226 lung 45.1% | NCI-H322M lung 26.2% | A549/ATCC NSCLC 21.1%
active: HOP-62 NSCLC 5.17% | NCI-H460 lung -48.7% | HOP-92 NSCLC -3.85% | NCI-H522 lung -45.2% | 786-0 renal -70.1% | COLO 205 colon -77.1%

COc1ccc(Nc2nccc(Nc3ccc4[nH]ncc4c3)n2)cc1
inactive: NCI-H23 lung 40.3% | NCI-H226 lung 28.1% | NCI-H322M lung 63.2% | HOP-62 NSCLC 49% | NCI-H460 lung 24.9% | NCI-H522 lung 19.1% | A549/ATCC NSCLC 24% | 786-0 renal 43.5% | COLO 205 colon 26.4%
active: HOP-92 NSCLC -1.08%

Cc1nn(-c2ccccc2)c(Oc2ccccc2)c1/C=N/NC(=O)Cn1c(=O)sc2ccccc21
inactive: NCI-H23 lung 37.4% | NCI-H226 lung 69.8% | NCI-H322M lung 74.9% | HOP-62 NSCLC 57.4% | NCI-H460 lung 55.6% | HOP-92 NSCLC 50.1% | NCI-H522 lung 40.6% | A549/ATCC NSCLC 37.5% | 786-0 renal 74.5% | COLO 205 colon 28.5%

Cc1ccc(Nc2oc(-c3ccccc3)nc2[P+](c2ccccc2)(c2ccccc2)c2ccccc2)cc1
active: NCI-H23 lung -51.8% | NCI-H226 lung -13.8% | NCI-H322M lung -21.6% | HOP-62 NSCLC -51.1% | NCI-H460 lung -81.7% | HOP-92 NSCLC -44.8% | NCI-H522 lung -57.4% | A549/ATCC NSCLC -25% | 786-0 renal -77.5% | COLO 205 colon -34.7%

COc1ccc(/C=C\c2cc(OC)c(OC)c(OC)c2)cc1OCC(=O)Nc1nc2ccccc2s1
active: NCI-H460 lung 1.29% | NCI-H522 lung -21.8% | COLO 205 colon 6.65%
inactive: NCI-H23 lung 23.5% | NCI-H226 lung 41.7% | NCI-H322M lung 61.6% | HOP-62 NSCLC 62.5% | HOP-92 NSCLC 50.6% | A549/ATCC NSCLC 29.9% | 786-0 renal 51.4%

CCOc1ccc(-c2cc(C3(S(=O)(=O)c4ccc(C)cc4)CC=CC3)on2)cc1
inactive: NCI-H23 lung 73.2% | NCI-H226 lung 47.7% | NCI-H322M lung 96.4% | HOP-62 NSCLC 85.9% | NCI-H460 lung 91.1% | HOP-92 NSCLC 86.1% | NCI-H522 lung 70.6% | A549/ATCC NSCLC 92.8% | 786-0 renal 102% | COLO 205 colon 95.5%

C#Cc1cccc(Nc2nc(Cl)nc3cc(NC(=O)CCl)ccc23)c1
inactive: A549/ATCC NSCLC 13.1%
active: NCI-H23 lung -73.9% | NCI-H226 lung -49.4% | NCI-H322M lung -73.1% | HOP-62 NSCLC -77% | NCI-H460 lung -58.9% | HOP-92 NSCLC -82.7% | NCI-H522 lung -69.1% | 786-0 renal -83.6% | COLO 205 colon -70.5%

CC(=O)c1ccc(Nc2nccc(-c3ccc(Cl)cc3)n2)cc1
inactive: NCI-H23 lung 84.2% | NCI-H226 lung 54% | NCI-H322M lung 100% | HOP-62 NSCLC 108% | NCI-H460 lung 85.5% | HOP-92 NSCLC 109% | NCI-H522 lung 90.8% | A549/ATCC NSCLC 87% | 786-0 renal 101% | COLO 205 colon 105%

COc1ccc(NC(=O)c2ccc(NC3=C(c4ccc(Cl)cc4)C(=O)NC3=O)cc2)cc1
inactive: NCI-H23 lung 85.3% | NCI-H226 lung 84.4% | NCI-H322M lung 85.2% | HOP-62 NSCLC 80.8% | NCI-H460 lung 90.6% | HOP-92 NSCLC 102% | NCI-H522 lung 45.2% | A549/ATCC NSCLC 71.2% | 786-0 renal 89.1% | COLO 205 colon 86.3%

Cn1cc(-c2csc(-c3cn(CCO)c4ccc(F)cc34)n2)c2cccnc21
inactive: NCI-H23 lung 74.1% | NCI-H226 lung 76% | NCI-H322M lung 79.1% | HOP-62 NSCLC 52.6% | NCI-H460 lung 27% | HOP-92 NSCLC 64.8% | NCI-H522 lung 10% | A549/ATCC NSCLC 49.8% | 786-0 renal 73.3% | COLO 205 colon 46%

CC(C)(C)CC(C)(C)Nc1c(-c2c(O)c3ccccc3oc2=O)nc2sccn12
inactive: NCI-H23 lung 97.9% | NCI-H226 lung 88.9% | NCI-H322M lung 86.7% | HOP-62 NSCLC 85% | NCI-H460 lung 111% | HOP-92 NSCLC 107% | NCI-H522 lung 83% | A549/ATCC NSCLC 90.8% | 786-0 renal 109% | COLO 205 colon 102%

Cc1cc2c(C(C)C)c(O)c(O)c(/C=N/O)c2c(O)c1-c1c(C)cc2c(C(C)C)c(O)c(O)c(/C=N/O)c2c1O
active: NCI-H460 lung 2.59% | HOP-92 NSCLC 8.85% | NCI-H522 lung -25.7% | A549/ATCC NSCLC 4.66% | COLO 205 colon 2.49%
inactive: NCI-H23 lung 27.3% | NCI-H226 lung 33.2% | NCI-H322M lung 35.9% | HOP-62 NSCLC 11.8% | 786-0 renal 22.2%

COC(=O)c1c(C)nc(C)c2c1C(=O)C(Br)=C(NCCCCO)C2=O
inactive: NCI-H23 lung 51.1% | NCI-H226 lung 96.7% | NCI-H322M lung 75.5% | HOP-62 NSCLC 114% | NCI-H460 lung 40% | HOP-92 NSCLC 140% | NCI-H522 lung 71.1% | A549/ATCC NSCLC 75.1% | 786-0 renal 89.2% | COLO 205 colon 17%

CCOC(=O)C1=C(c2ccccc2)N=C2SC=C(c3cccc([N+](=O)[O-])c3)N2C1c1ccc(O)cc1 (stereo not given)
inactive: NCI-H23 lung 96.5% | NCI-H226 lung 96.8% | NCI-H322M lung 96.3% | HOP-62 NSCLC 98.6% | NCI-H460 lung 101% | HOP-92 NSCLC 90.1% | NCI-H522 lung 93.8% | A549/ATCC NSCLC 100% | 786-0 renal 96.5% | COLO 205 colon 116%

Nc1c(C(=O)c2ccc(Cl)cc2)sc(Nc2ccccc2)c1-c1nc2ccccc2s1
inactive: NCI-H23 lung 17% | NCI-H226 lung 49.9% | NCI-H322M lung 30.5% | A549/ATCC NSCLC 17.8% | COLO 205 colon 51.4%
active: HOP-62 NSCLC -7.72% | NCI-H460 lung -0.299% | HOP-92 NSCLC -18.7% | NCI-H522 lung 7.38% | 786-0 renal 8.1%

CC(=O)CC(=O)c1ccccc1.[Cu+2]
inactive: NCI-H23 lung 97.1% | NCI-H226 lung 114% | NCI-H322M lung 105% | HOP-62 NSCLC 119% | NCI-H460 lung 110% | HOP-92 NSCLC 120% | NCI-H522 lung 97.5% | A549/ATCC NSCLC 104% | 786-0 renal 107% | COLO 205 colon 116%

Cc1nc2cccc(NCc3ccc(C(=O)NO)cc3)c2c(=O)n1-c1ccccc1
active: NCI-H23 lung -16.8% | NCI-H522 lung -2.46% | COLO 205 colon -37.9%
inactive: NCI-H226 lung 67.2% | NCI-H322M lung 66.8% | HOP-62 NSCLC 43.9% | NCI-H460 lung 29.3% | HOP-92 NSCLC 15.3% | A549/ATCC NSCLC 34.1% | 786-0 renal 54.5%

c1ccc2c(-c3cnn4cc(-c5ccc(N6CCNCC6)cc5)cnc34)ccnc2c1
active: NCI-H23 lung -13.7% | NCI-H226 lung -54.8% | NCI-H322M lung -55.5% | HOP-62 NSCLC -85.7% | NCI-H460 lung -70% | HOP-92 NSCLC -59.2% | NCI-H522 lung -50% | A549/ATCC NSCLC -65.4% | 786-0 renal -91.9% | COLO 205 colon -58%

CN(Cc1ccccc1)c1nc(Cl)c(C2CC(c3ccc(Cl)cc3)=NN2c2cc(Cl)cc(Cl)c2)s1 (stereo not given)
inactive: NCI-H23 lung 94.3% | NCI-H226 lung 102% | NCI-H322M lung 102% | HOP-62 NSCLC 91.6% | NCI-H460 lung 106% | HOP-92 NSCLC 91.6% | NCI-H522 lung 91.3% | A549/ATCC NSCLC 95% | 786-0 renal 93.8% | COLO 205 colon 105%

Nc1cc(-c2ccc(Cl)cc2)nn1-c1nc(-c2ccc(Br)cc2)cs1
inactive: NCI-H23 lung 100% | NCI-H226 lung 96.3% | NCI-H322M lung 93.3% | HOP-62 NSCLC 97.9% | NCI-H460 lung 105% | HOP-92 NSCLC 90% | NCI-H522 lung 84.2% | A549/ATCC NSCLC 88.1% | 786-0 renal 93.6% | COLO 205 colon 100%

O=C(OCC(O)(CO)C(=O)NC12CC3CC(CC(C3)C1)C2)c1ccc(Cl)cc1 (stereo not given)
inactive: NCI-H23 lung 97.6% | NCI-H226 lung 89.1% | NCI-H322M lung 103% | HOP-62 NSCLC 103% | NCI-H460 lung 105% | HOP-92 NSCLC 101% | NCI-H522 lung 88.2% | A549/ATCC NSCLC 91.4% | 786-0 renal 99.4% | COLO 205 colon 102%
